Screens from PubChem.
Tau fluor cs = counter-screen for tau fibril formation inhibitors | 0.93% of 280,000 active | tau K18 P301L Alexa594 fluorescence, heparin fibrillization | Potency, µM (top dose mostly 57.7 µM), inactives show at the top dose activity change, negative = decrease; further: potency means the concentration at half of the fitted maximal effect; nearly all actives have a fitted effect of over 55% in size
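Human tau K18 P301L (15 uM unlabeled, 0.24 uM Alexa 594-labeled) in 100 mM sodium acetate pH 7 with 20 uM heparin, 6 hr at 37 C. ThT 30 uM added, 1 hr ambient; Alexa 594 FP and total fluorescence read at 555/632 nm.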
Tau FP inhib = inhibitors of human tau fibril formation | 0.39% of 280,000 active | K18 P301L tau heparin fibrillization, Alexa594 FP, 6 h | Potency, µM (highest dose often 57.7 µM), for the others: top-dose activity, negative = inhibition, usual class: inhibitors | P10636; further: potency means the concentration at half of the fitted maximal effect; nearly all actives have a fitted effect of over 55% in size
Target sequence (P10636 561-689 P618L limits assumed): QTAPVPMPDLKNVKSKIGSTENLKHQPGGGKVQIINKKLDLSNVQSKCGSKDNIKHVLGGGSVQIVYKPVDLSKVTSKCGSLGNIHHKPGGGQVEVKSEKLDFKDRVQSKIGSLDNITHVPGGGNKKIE
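Recombinant K18 P301L […], labeled with Alexa 594 at 0.24 uM over 15 uM unlabeled; heparin inducer 20 uM final; 37 C, 6 hr; FP endpoint.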
FBPA coupling cs = counter-screen for Giardia aldolase inhibitors: coupling enzyme system; coupling enzyme system counterscreen, AmpLite Red fluorescence; activity change, negative = inhibition, % at 58.2 µM, hits read low; 0.67% of 290,000 active; AID 2472; in the data active means activity change below about -30%
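Fluorescence at 525 nm excitation and 598 nm emission measured inhibition of the coupled detection system without aldolase. Compounds (at 57.5 uM final) were preincubated 10 min at room temperature with coupling enzyme reagent before a 20 min substrate/AmpLite Red step.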
Sfp PPTase inh = blocks B. subtilis Sfp PPTase activity. Q9F4F7. Biochemical Sfp PPTase activity, qHTS. Potency, µM, for inactives: largest response in the series, negative = inhibition, usual class: inhibitors. 3.5% of 310,000 active;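 further: the enzyme is Sfp with the accession as filed and its product quenches rhodamine fluorescence; potency means the concentration at half of the fitted maximal effect; 0% = enzyme reaction without inhibitor and -100% = no enzyme wells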
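Step 1, compound plus 15 nM Sfp-PPTase, 15 min, room temperature. Step 2, add rhodamine-CoA (5 uM) and BHQ-2-YbbR (12.5 uM). Step 3, read 525/598 nm fluorescence at 0 and 30 min.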
Tau fibril ThT = blocks human tau fibril formation measured by thioflavin T. P10636. recombinant tau K18 P301L, heparin-induced fibrillization, ThT fluorescence. Potency, µM (doses to about 57.4 µM), for inactives: top-dose activity, negative = inhibition, most hits filed as inhibitors. 2.1% of 270,000 active. AID 1460; further: potency means the concentration at half of the fitted maximal effect; nearly all actives have a fitted effect of over 55% in size
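Using a mix of unlabeled (15 uM) and Alexa 594-labeled (0.24 uM) tau K18 P301L, heparin-triggered fibrillization over 6 hr at 37 C was scored by ThT fluorescence.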
An asterisk follows results filed as active; ? = inconclusive; nt = not tested or not shown; [ ] = dose if it differs, or a comment. The list is not random: actives were taken first. Their share in the collection is about 5.2%. Unless noted, the call rests on the fitted dose curve; in most records, active means well fitted curve in the direction sought with a large enough effect; inconclusive means small, poorly fitted or top-dose-only effect, or another doubt; inactive means no such curve, though single readings can be large; an effect the other way counts as inactive or inconclusive. Unless noted, on the % scale 0 is the no-effect control and ±100 the full control effect.

SMILES	Tau fluor cs	Tau FP inhib	FBPA coupling cs	Sfp PPTase inh	Tau fibril ThT
O=c1c(-c2ccco2)[n+]([O-])c2ccccc2n1OCc1c(F)cccc1F	-24%	-2%	1	50µM*	?
CCOc1ccc(NC(=S)NC(=O)/C=C/c2ccc(OC)c(OC)c2)c([N+](=O)[O-])c1	-8%	4%	nt	50µM*	-9%
N=C1N(/N=C/c2ccccc2)C(=Nc2ccccc2)C(=S)N1c1ccccc1	-24%	?	2	32µM*	?
CCn1c(C(=O)N2CCCC(C(=O)N3CCN(c4ccccc4)CC3)C2)cc2sccc21 (stereo not given)	-26%	2%	nt	nt	?
C=CCOc1ccc(CC(=O)O)cc1Cl	2%	-3%	3	-8%	-1%
CC(=O)c1[nH]c(C)c(C(=O)NCc2ccc(Cl)cc2)c1C	-11%	8%	nt	nt	-11%
COc1cccc(C(=O)N2c3nc(-c4ccco4)nn3C3(CCCCC3)[C@@H]3CCCC[C@@H]32)c1	-7%	0%	nt	nt	-9%
O=C(N/N=C/c1ccc2c(c1)OCO2)/C(=C/c1ccc2c(c1)OCO2)NC(=O)c1ccccc1	-16%	-6%	6	4%	-13%
O=C(NCc1ccco1)c1ccc2nccnc2c1	nt	nt	-4	10%	nt
O=c1c2ccccc2n(Cc2ccccc2F)c(=O)n1-c1cccc(F)c1	-12%	-6%	nt	nt	-5%
CCOC(=O)c1ccc(CN(Cc2ccc(F)cc2)S(=O)(=O)c2cc(C(=O)Nc3cccc(C(F)(F)F)c3)ccc2F)cc1	0%	14µM*	nt	nt	7%
CCN(CC)C(=O)C1CCN(c2ncnc3c2cnn3-c2ccc(C)cc2C)CC1	-8%	8%	-1	56µM*	-10%
CC(C)(C)OC(=O)N1CCC(c2c(C(=O)NCc3cccc(Cl)c3)cnn2-c2ccc(F)cc2)CC1	-28%	-4%	nt	nt	-26%
Cc1c(CCO)c(=O)n(-c2ccccc2)n1S(=O)(=O)c1c(Cl)cc(Cl)cc1Cl	-13%	0%	-39*	71µM*	?
CCC(C)Sc1nc2c(c(=O)[nH]c(=O)n2C)n1CC(O)COc1ccccc1C (stereo not given)	-4%	-7%	-1	40µM*	-15%
CCOc1ccc(N(CC(=O)NCc2ccco2)S(C)(=O)=O)cc1	9%	6%	5	56µM*	8%
Brc1ccc(-c2nn3c(-c4ccncc4)nnc3s2)o1	-7%	1%	1	12%	-14%
Cc1cc2cc(C(c3nnnn3C3CCCC3)N(Cc3cccnc3)Cc3ccco3)c(=O)[nH]c2cc1C (stereo not given)	-17%	-3%	-3	56µM*	?
COc1ccccc1Nc1ccc(N)cc1	?	?	-6	-15%	16µM*
COc1ccc(NCc2cc3cc4c(cc3n(CC(=O)Nc3ccc(F)cc3)c2=O)OCCO4)cc1	11µM*[quencher]	?	nt	nt	-7%
O=C(CSc1ncn[nH]1)c1cccc([N+](=O)[O-])c1	-27%	?	3	50µM*	?
Cc1ccc(F)c(C2C3C=CCCC3(C)C(=O)N2Cc2ccccc2)c1 (stereo not given)	nt	nt	9	28µM*	nt
O=S(=O)(Nc1ccc(-n2cccc2)cc1)c1ccc(F)cc1	?	-16%	-1	10%	-1%
O=C(NCC1CCCO1)C1CCCN1C(=O)NC1CCCCC1 (stereo not given)	-7%	-1%	0	17%	-8%
CSCC[C@H](NC(=O)[C@H](CO)NC(=O)[C@H](Cc1ccc(O)cc1)NC(=O)[C@@H](N)CO)C(=O)N[C@@H](CCC(=O)O)C(=O)N[C@@H](Cc1cnc[nH]1)C(=O)N[C@@H](Cc1ccccc1)C(=O)N[C@@H](CCCNC(=N)N)C(=O)N[C@@H](Cc1c[nH]c2ccccc12)C(=O)NCC(=O)N[C@@H](CCCCN)C(=O)N1CCC[C@H]1C(=O)N[C@H](C(=O)NCC(=O)N[C@@H](CCCCN)C(=O)N[C@@H](CCCCN)C(=O)N[C@@H](CCCNC(=N)N)C(=O)N[C@@H](CCCNC(=N)N)C(=O)N1CCC[C@H]1C(=O)N[C@H](C(=O)N[C@@H](CCCCN)C(=O)N[C@H](C(=O)N[C@@H](Cc1ccc(O)cc1)C(=O)N1CCC[C@H]1C(=O)N[C@@H](CC(N)=O)C(=O)NCC(=O)N[C@@H](C)C(=O)N[C@@H](CCC(=O)O)C(=O)N[C@@H](CC(=O)O)C(=O)N[C@@H](CCC(=O)O)C(=O)N[C@@H](CO)C(=O)N[C@@H](C)C(=O)N[C@@H](CCC(=O)O)C(=O)N[C@@H](C)C(=O)N[C@@H](Cc1ccccc1)C(=O)N1CCC[C@H]1C(=O)N[C@@H](CC(C)C)C(=O)N[C@@H](CCC(=O)O)C(=O)N[C@@H](Cc1ccccc1)C(=O)O)C(C)C)C(C)C)C(C)C	nt	nt	-4	-8%	nt
SMILES	Tau fluor cs	Tau FP inhib	FBPA coupling cs	Sfp PPTase inh	Tau fibril ThT
O=C1C2C3C=CC(CC3)C2C(=O)N1c1ccccc1[N+](=O)[O-] (stereo not given)	-11%	-4%	3	56µM*	-7%
COc1cc(C2CC(=O)Nc3cc4c(cc32)OCCO4)cc(OC)c1O (stereo not given)	-8%	0%	nt	nt	-7%
Cc1ccccc1NC(=O)CSc1nc2c(oc3ccccc32)c(=O)n1Cc1ccco1	-4%	-7%	nt	nt	-5%
COc1ccc(CNC(=O)CSc2nc(-c3ccccc3)cc(-c3cccs3)c2C#N)cc1	-11%	-13%	0	-29%	-5%
Cc1cc(Cl)ccc1-n1c(-c2cccnc2)n[nH]c1=S	-7%	-2%	6	18µM*	-12%
Cc1ccc(-c2nc3c(c(=O)[nH]c(=O)n3Cc3ccccc3)n2C)o1	-15%	-15%	0	10µM*	?
